Laboratory results as given in PubChem BioAssay (NCATS).
Where “and” joins values, the source holds several entries; their conditions need not be identical. Equal entries are not always repeated. Inconclusive results are not listed. Calls of active or inactive are those of the source. Calls follow the shape of the dose curve; as a rule, active = well fitted inhibition curve with a large enough effect; inconclusive = small, poorly fitted or top-dose-only effect; inactive = flat fitted curve, though single readings scatter.

Assays:
NIH3T3 [1] = experiment: Cytotoxic Profiling of Annotated Libraries Using Quantitative High-Throughput Screening (AID 1296008); conditions: Five cell lines viability, CellTiter-Glo ATP luminescence, 48-72 h; max response: stronger effect = lower value
Summary of the method: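 Cells exposed to compounds for 48 or 72 hr at 37 degrees Celsius. Viability read as ATP-coupled luminescence with CellTiter-Glo after 10 min at room temperature.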

HACAT = experiment: qHTS assay to identify novel small-molecules to repurpose for Merkel cell carcinoma treatment (AID 1296009); conditions: MCC and control cell lines, CellTiter-Glo viability, 72 h; at 44.8 µM (top of the series) unless noted
Summary of the method: (§1)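 Dose-response viability screen; 72 hr exposure at 37 degree celsius; CellTiter-Glo added, 10 min room temperature, luminescence read; RLUs scaled between no-cell and DMSO wells.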

HEK293T = experiment: as above; conditions: MCC and control cell lines, CellTiter-Glo viability, 72 h; at 44.8 µM (top of the series) unless noted
Summary of the method: as §1

MCC-13 = experiment: as above; conditions: MCC and control cell lines, CellTiter-Glo viability, 72 h; series mostly up to 46 µM
Summary of the method: as §1

MCC-26 = experiment: as above; conditions: MCC and control cell lines, CellTiter-Glo viability, 72 h; series mostly up to 46 µM
Summary of the method: as §1

MKL-1 = experiment: as above; conditions: MCC and control cell lines, CellTiter-Glo viability, 72 h; series mostly up to 46 µM
Summary of the method: as §1

MKL-2 = experiment: as above; conditions: MCC and control cell lines, CellTiter-Glo viability, 72 h; series mostly up to 46 µM
Summary of the method: as §1

UISO = experiment: as above; conditions: MCC and control cell lines, CellTiter-Glo viability, 72 h; series mostly up to 46 µM
Summary of the method: as §1

WaGa = experiment: as above; conditions: MCC and control cell lines, CellTiter-Glo viability, 72 h; series mostly up to 46 µM
Summary of the method: as §1

NIH3T3 [2] = experiment: as above; conditions: MCC and control cell lines, CellTiter-Glo viability, 72 h; at 44.8 µM (top of the series) unless noted
Summary of the method: as §1
% is scaled to controls: 0 for no effect and ±100 for the full control effect.
Also: nearly all actives have a fitted effect of over 60% in size.

CCOc1ccc2ccccc2c1C(=O)N[C@@H]1C(=O)N2[C@@H]1SC(C)(C)[C@@H]2C(=O)O
inactive: max response (NIH3T3 [1]) -3.18% and 1.59% | outcome (HACAT) | outcome (HEK293T) | Potency (MCC-13) | Potency (MCC-26) | Potency (MKL-1) | Potency (MKL-2) | Potency (UISO) | Potency (WaGa)

CC(C)(C(=O)O)c1ccc(C(O)CCCN2CCC(C(O)(c3ccccc3)c3ccccc3)CC2)cc1 (stereo not drawn)
inactive: outcome (NIH3T3 [1]) | outcome (HACAT) | outcome (HEK293T) | Potency (MCC-13) | Potency (MCC-26) | Potency (MKL-1) | Potency (MKL-2) | outcome (NIH3T3 [2]) | Potency (UISO) | Potency (WaGa)

CN(C)CCN(Cc1ccccc1)c1ccccn1
inactive: max response (NIH3T3 [1]) 0.397% | outcome (HACAT) | outcome (HEK293T) | Potency (MCC-13) | Potency (MCC-26) | Potency (MKL-1) | Potency (MKL-2) | Potency (UISO) | Potency (WaGa)

O=C(O)c1ccccc1-c1ccc(C(F)(F)F)cc1
inactive: max response (NIH3T3 [1]) -3.57% | outcome (HACAT) | outcome (HEK293T) | Potency (MCC-13) | Potency (MCC-26) | Potency (MKL-1) | Potency (MKL-2) | Potency (UISO) | Potency (WaGa)

CCCOC(=O)c1ccccc1
inactive: max response (NIH3T3 [1]) 2.42% | outcome (HACAT) | outcome (HEK293T) | Potency (MCC-13) | Potency (MCC-26) | Potency (MKL-1) | Potency (MKL-2) | Potency (UISO) | Potency (WaGa)

OC[C@H]1O[C@@H](O[C@@H]2[C@@H](CO)O[C@](O)(CO)[C@H]2O)[C@H](O)[C@@H](O)[C@H]1O
inactive: max response (NIH3T3 [1]) 4.19% | outcome (HACAT) | outcome (HEK293T) | Potency (MCC-13) | Potency (MCC-26) | Potency (MKL-1) | Potency (MKL-2) | Potency (UISO) | Potency (WaGa)

Cc1ncc(COP(=O)(O)O)c(C=O)c1O
inactive: max response (NIH3T3 [1]) 3.84% | outcome (HACAT) | outcome (HEK293T) | Potency (MCC-13) | Potency (MCC-26) | Potency (MKL-1) | Potency (MKL-2) | Potency (UISO) | Potency (WaGa)

N[C@H](C(=O)O)c1ccc(O)cc1
inactive: max response (NIH3T3 [1]) -1.62% | outcome (HACAT) inactive [at 17.4 µM] | outcome (HEK293T) inactive [at 17.4 µM] | Potency (MCC-13) | Potency (MCC-26) | Potency (MKL-1) | Potency (MKL-2) | Potency (UISO) | Potency (WaGa)

O=C1c2c(O)cccc2Cc2cccc(O)c21
inactive: max response (NIH3T3 [1]) 4.73% | outcome (HACAT) | outcome (HEK293T) | Potency (MCC-13) | Potency (MCC-26) | Potency (MKL-1) | Potency (MKL-2) | Potency (UISO) | Potency (WaGa)

CC1=C(C/C=C(\C)CCC[C@H](C)CCC[C@H](C)CCCC(C)C)C(=O)c2ccccc2C1=O
inactive: max response (NIH3T3 [1]) 1.11% | outcome (HACAT) | outcome (HEK293T) | Potency (MCC-13) | Potency (MCC-26) | Potency (MKL-1) | Potency (MKL-2) | Potency (UISO) | Potency (WaGa)

C[C@@H]1CC[C@@]2(OC1)O[C@H]1C[C@H]3[C@@H]4CC[C@H]5C[C@@H](O)CC[C@]5(C)[C@H]4CC(=O)[C@]3(C)[C@H]1[C@@H]2C
inactive: outcome (NIH3T3 [1]) | outcome (HACAT) inactive [at 4.96 µM] | outcome (HEK293T) inactive [at 4.96 µM] | activity change, negative = cytotoxicity (MCC-13) -5.49% [at 4.84 µM] | activity change, negative = cytotoxicity (MCC-26) 5.06% [at 4.84 µM] | activity change, negative = cytotoxicity (MKL-1) 7.37% [at 4.84 µM] | activity change, negative = cytotoxicity (MKL-2) 2.92% [at 4.84 µM] | outcome (NIH3T3 [2]) inactive [at 4.96 µM] | activity change, negative = cytotoxicity (WaGa) 17.9% [at 4.84 µM]

C[C@@H](O)[C@H](N)C(=O)O
inactive: max response (NIH3T3 [1]) -1.06% | outcome (HACAT) inactive [at 17.4 µM] | outcome (HEK293T) inactive [at 17.4 µM] | Potency (MCC-13) | Potency (MCC-26) | Potency (MKL-1) | Potency (MKL-2) | Potency (UISO) | Potency (WaGa)

COc1cc2[nH]c(=O)[nH]c(=O)c2cc1OC
inactive: max response (NIH3T3 [1]) 2.37% | outcome (HACAT) | outcome (HEK293T) | Potency (MCC-13) | Potency (MCC-26) | Potency (MKL-1) | Potency (MKL-2) | Potency (UISO) | Potency (WaGa)

O=S(=O)(O)NC1CCCCC1
inactive: max response (NIH3T3 [1]) 1.01% | outcome (HACAT) | outcome (HEK293T) | Potency (MCC-13) | Potency (MCC-26) | Potency (MKL-1) | Potency (MKL-2) | Potency (UISO) | Potency (WaGa)

Cc1ncc([N+](=O)[O-])n1CC(O)CCl (stereo not drawn)
inactive: max response (NIH3T3 [1]) -5.9% | outcome (HACAT) | outcome (HEK293T) | Potency (MCC-13) | Potency (MCC-26) | Potency (MKL-1) | Potency (MKL-2) | Potency (UISO) | Potency (WaGa)

O=C1NS(=O)(=O)c2ccccc21
inactive: max response (NIH3T3 [1]) -6% | outcome (HACAT) | outcome (HEK293T) | Potency (MCC-13) | Potency (MCC-26) | Potency (MKL-1) | Potency (MKL-2) | Potency (UISO) | Potency (WaGa)

CC(O)COc1ccccc1 (stereo not drawn)
inactive: max response (NIH3T3 [1]) -1.73% | outcome (HACAT) | outcome (HEK293T) | Potency (MCC-13) | Potency (MCC-26) | Potency (MKL-1) | Potency (MKL-2) | Potency (UISO) | Potency (WaGa)

CC1(C)[C@@H]2CC[C@@]1(C)C(=O)C2
inactive: max response (NIH3T3 [1]) -6.56% | outcome (HACAT) | outcome (HEK293T) | Potency (MCC-13) | Potency (MCC-26) | Potency (MKL-1) | Potency (MKL-2) | Potency (UISO) | Potency (WaGa)

CC[C@@]1(c2ccccc2)NC(=O)N(C)C1=O
inactive: max response (NIH3T3 [1]) 1.13% | outcome (HACAT) | outcome (HEK293T) | Potency (MCC-13) | Potency (MCC-26) | Potency (MKL-1) | Potency (MKL-2) | Potency (UISO) | Potency (WaGa)

CC1(C)OC(=O)NC1=O
inactive: max response (NIH3T3 [1]) 3.48% | outcome (HACAT) | outcome (HEK293T) | Potency (MCC-13) | Potency (MCC-26) | Potency (MKL-1) | Potency (MKL-2) | Potency (UISO) | Potency (WaGa)

Nc1ccc(S(=O)(=O)NC(=O)c2ccccc2)cc1
inactive: max response (NIH3T3 [1]) -0.704% | outcome (HACAT) | outcome (HEK293T) | Potency (MCC-13) | Potency (MCC-26) | Potency (MKL-1) | Potency (MKL-2) | Potency (UISO) | Potency (WaGa)

O=C(O)COc1nn(Cc2ccccc2)c2ccccc12
inactive: max response (NIH3T3 [1]) 2.16% | outcome (HACAT) | outcome (HEK293T) | Potency (MCC-13) | Potency (MCC-26) | Potency (MKL-1) | Potency (MKL-2) | Potency (UISO) | Potency (WaGa)

O=C(O)CC(O)C(=O)O (stereo not drawn)
inactive: max response (NIH3T3 [1]) 4.82% | outcome (HACAT) | outcome (HEK293T) | Potency (MCC-13) | Potency (MCC-26) | Potency (MKL-1) | Potency (MKL-2) | Potency (UISO) | Potency (WaGa)
